# This excerpt belongs to a sample that is enriched for hits.
# Dicer processing: inhibitors of Dicer pre-microRNA processing, primary screen, biochemical, cat-ELCCA, chemiluminescence | cat-ELCCA pre-miR-21 Dicer processing; stronger effect = higher value | z-score at 25 µM | hit rate 6% among 47,000 | AID 1347074, 2019; in the data active = z-score above about 3, passing the limit was not always enough;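 note: higher signal means more uncleaved substrate so more Dicer inhibition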
# A number is an active result; n = inactive.
SMILES,Dicer processing
CC(C(=O)NNC(=S)NCC1CC1)n1nnc(N2CCOCC2)n1 (stereo not drawn),3.9
O=C1c2ccc([N+](=O)[O-])cc2C(=O)N1CNc1ccc(Cl)cc1,n
O=C(Cn1nnc2ccccc21)N/N=C/c1cccs1,n
O=C(Nc1ccc(Cl)cc1)Nc1ccc(Br)c2cccnc12,n
Cc1ccc(C2CC(=O)C=C(Nc3n[nH]c(C)c3-c3ccccc3)C2)cc1 (stereo not drawn),n
CC(C)N1CCC(=O)N(c2ccc3c(c2)CCO3)C1=O,n
Cn1c(=O)n(CC(=O)O)c(=O)c2c1nc1n2CCCN1c1cccc(Cl)c1,n
Cc1ccc2nc(Cc3ccc(N)cc3)oc2c1,n
Cn1c(-c2ccc(Cl)cc2)cnc1NCc1ccc(F)cc1F,3.3
N/C(=N\OC(=O)CCn1c(=O)oc2ccccc21)c1ccc(Cl)cc1,n
Cc1nnc2n1NC(c1ccc(Cl)cc1)C(C(=O)Nc1ccc(Br)cc1)S2 (stereo not drawn),n
CCCOc1ccc(C2C(C(=O)OC(C)C)=C(C)NC3=C2C(=O)CCC3)cc1OC (stereo not drawn),n
COc1ccc(OC)c(CN2CCN(S(=O)(=O)c3ccc4ccccc4c3)CC2)c1,n
COc1cccc(/C=C2/SC(=S)N(C)C2=O)c1O,7.71
Nc1c(C(=O)NNC(=S)Nc2ccc(Cl)cc2)cnn1-c1ccccc1,n
O=C(CC1(O)C(=O)N(CN2CCOCC2)c2ccc(Br)cc21)c1ccc2ccccc2c1 (stereo not drawn),n
COC(=O)c1sc(N2C(=O)C(O)=C(C(=O)c3cccs3)C2c2ccc(C(C)C)cc2)nc1C (stereo not drawn),n
Cc1c(NS(=O)(=O)c2ccccc2)cc(Cl)c(O)c1C,n
CC(C)NC(=O)Oc1ccc([N+](=O)[O-])cc1,n
CCCOC(=O)C1=C(C)NC2=C(C(=O)CC(C)(C)C2)C1c1cccc2ccccc12 (stereo not drawn),n
O=C(Nc1ccc(Cl)cc1)Oc1ccc(-c2ccccc2)cc1,n
COC(=O)c1ccc(C(=O)OC)c(NC(=O)Nc2ccc(F)cc2)c1,n
CC1=C(C(=O)OC2CCCCC2)C(c2ccc(Cl)cc2)C2=C(CCCC2=O)N1 (stereo not drawn),n
CCOc1ccc(Br)cc1S(=O)(=O)n1ccnc1CC,n
COc1ccccc1-n1c(SCC(N)=O)nc2c(c1=O)C1(CCCCC1)Cc1ccccc1-2,3.2
SMILES,Dicer processing
COC(=O)CN1C(=O)C(=O)c2ccccc21,n
Cc1ccnc(NC(c2ccc(N(C)C)cc2)c2ccc3ccc(C)nc3c2O)c1 (stereo not drawn),n
COC(=O)C(C)Sc1nc2ccccc2[nH]1 (stereo not drawn),n
Nc1cc(=O)[nH]c(SCc2ccc(C(=O)Oc3ccc(F)cc3F)cc2)n1,n
CCOc1cccc(=O)c2c(C)n(-c3ccc(OC)cc3)c(C)c12,n
Cc1ccc(S(=O)(=O)NC2=NCN(CCc3ccccc3)CN2)cc1,n
O=C(NCc1ccccc1)NCc1ccccc1,3.6
CC(=O)/C(N=Nc1c(F)cccc1F)=C(\C)O,3.4
Cc1csc(NC(=O)Nc2ccc(F)cc2F)c1Cl,n
CC(C)c1ccc(C2C3=C(CCCC3=O)NC3=C2C(=O)c2ccccc23)cc1 (stereo not drawn),n
COc1cccc2c1OC(c1ccncc1)N1N=C(c3cc(C)ccc3O)CC21 (stereo not drawn),n
Cc1ccc(OCCSc2nc3ncnc(N)c3[nH]2)c(C(C)C)c1,3.6
NC1=Nc2cccc3cccc(c23)N1,25.8
CC1CCC(C(C)C)C(OCC(O)CNC(C)C)C1 (stereo not drawn),n
O=c1cc(Nc2ccc(OC(F)(F)F)cc2)c2ccccc2o1,3.22
O=C1CC(c2ccc(O)cc2)Oc2cc(O)ccc21 (stereo not drawn),4.8
COc1ccc(Nc2ncc3c(n2)CC(C)CC3=O)cc1 (stereo not drawn),n
O=[N+]([O-])c1cc(CS(=O)(=O)c2ccc(Cl)cc2)ccc1Oc1ccc(Cl)cc1Cl,n
COc1ccc(C(C)(C)C)cc1S(=O)(=O)n1cnc(C)c1,n
Cc1nnc(SCc2cc(=O)n3c(nc4ccccc43)[nH]2)s1,n
COc1ccccc1NC(=O)Nc1nc(-c2ccc(F)c(F)c2)cs1,n
CCOC(=O)c1c[nH]c2ccc(OC(F)(F)F)cc2c1=O,n
Cc1c(Br)sc2sc(Br)c(C)c12,n
Cc1ccccc1-n1c(=S)[nH]c2sc(-c3ccccc3)cc2c1=O,n
FC(F)(F)c1[nH]ncc1-c1nnnn1-c1ccccc1,3.3
SMILES,Dicer processing
COc1cc(C2Oc3c(OC)cccc3C3CC(c4ccccc4O)=NN32)ccc1O (stereo not drawn),n
Cc1ccc(C)n1-c1ccccc1C1C=NNC1=O (stereo not drawn),n
COc1ccc(CN2CCN(Cc3ccc(Br)cc3)CC2)c(OC)c1,n
Cc1nnc(N2C(=O)C(O)=C(C(=O)c3cccs3)C2c2ccc(Cl)cc2)s1 (stereo not drawn),n
COc1ccc2nc(NC(=O)Nc3ccc(Cl)cc3)sc2c1,n
Cc1nn2c(-c3ccc4c(c3)OCO4)ccnc2c1-c1ccc(F)cc1,n
Cc1ccc(CSc2nc3ncccc3[nH]2)cc1,4.3
O=C(NCc1ccccc1)c1cc2cccc([N+](=O)[O-])c2[nH]1,n
CC(C)(O)C#Cc1ccc(/C=N/O)cc1,n
Cn1c(-c2ccccc2)cccc1=O,3.8
COc1ccccc1C(c1c(C)[nH][nH]c1=O)c1c(C)[nH][nH]c1=O,n
N#Cc1c(-c2ccc(Cl)cc2)[nH]c(SCc2ccccc2)nc1=S,3.5
Cc1coc(C)c1C(=O)CC1(O)C(=O)Nc2ccccc21 (stereo not drawn),n
O=C(NCc1ccccc1Cl)c1nc2c(nnn2CC2CCCO2)c(=O)[nH]1 (stereo not drawn),n
COc1cc(C2SCCS2)cc(Br)c1OC(=O)c1nn(-c2ccccc2)nc1C,n
N#Cc1c(OCC(F)(F)F)ccc(S(=O)(=O)Nc2ccc([N+](=O)[O-])cc2)c1OCC(F)(F)F,n
COc1ccc(-c2cc3ncc(C(=O)c4cc(Cl)c(C)cc4O)cn3n2)cc1,n
CC(=O)/C(N=Nc1ccc2c(c1)OCO2)=C(\C)O,n
O=S(=O)(Cc1ccco1)Cc1nc(-c2ccc(-c3ccccc3)cc2)cs1,n
Cc1ccc(-c2nnc3c4ccccc4c(C)nn23)cc1S(=O)(=O)NCCO,n
CS(=O)(=NS(=O)(=O)c1cc(S(=O)(=O)c2ccccc2)cs1)c1ccccc1 (stereo not drawn),n
O=C1/C(=C/c2c(F)c(F)c(F)c(F)c2F)SC(=S)N1/N=C/c1ccc(Cl)cc1Cl,12
CSC(=S)OCC12CC3CC(CC(C3)C1)C2,n
COc1ccc(OC)c(C2Oc3ccccc3C3CC(c4ccccc4O)=NN32)c1 (stereo not drawn),6
CC1=C(C(=O)Nc2ccc(C)cn2)C(c2cccc(Br)c2)C2=C(CC(C)(C)CC2=O)N1 (stereo not drawn),n
SMILES,Dicer processing
COc1ccc(-c2nc(-c3cccnc3)no2)cc1,n
CC1=C(C(=O)OCC2CCCO2)C(c2cccc(Cl)c2)C2=C(CC(C)(C)CC2=O)N1 (stereo not drawn),n
CC(C)(C)C(=O)CC1(O)C(=O)Nc2ccc(Br)cc21 (stereo not drawn),n
C(=C\c1nn2c(-c3ccco3)nnc2s1)/c1cccs1,n
Cc1[nH]c2ccccc2c1C1(O)C(=O)N(CCOc2ccc(Cl)cc2)c2ccccc21 (stereo not drawn),n
OC(CNC1CCCCC1)Cn1c2ccccc2c2ccccc21 (stereo not drawn),n
O=S(=O)(CS(=O)(=O)Nc1ccc(Oc2ccc(F)cc2)nc1)Nc1ccc(Oc2ccc(F)cc2)nc1,n
N#C/C(=C\N1CCC(n2cccc2)CC1)C(=O)c1ccccc1,n

# Screens from PubChem BioAssay.
